Data on 13 molecules can be found in PubChem BioAssay (NCATS).

Where “and” joins values, the source holds several entries; their conditions need not be identical. Identical values can stand only once. Inconclusive results are not listed. Calls of active or inactive are those of the source. Unless noted, calls come from the whole dose curve; as a rule, active = well fitted curve in the direction sought with a large enough effect; inconclusive = small, poorly fitted or top-dose-only effect, or another doubt; inactive = no such curve, though single readings can be large; an effect the other way counts as inactive or inconclusive.

Assay [1] can be described thus: qHTS assay for small molecule agonists of the antioxidant response element (ARE) signaling pathway (AID 651741; active = well fitted activation curve with a large enough effect in the signal ratio; the % refers to the signal ratio; note: potency is the fitted concentration of half-maximal effect; for activation: % of control where 0% means no effect). The method in brief:
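Stably integrated ARE-beta-lactamase reporter HepG2 cells; 16 h compound incubation, 37 C; LiveBLAzer FRET substrate 2 h at room temperature; fluorescence intensity.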
For orientation: In qHTS, concentration-response curves come from the screen itself.

For assay [2], the target named is Nuclear receptor ROR-gamma (Homo sapiens) (UniProt P51449). Briefly: qHTS assay for small molecule antagonists of the retinoid-related orphan receptor gamma (ROR-gamma) signaling pathway (AID 651802).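 Note: CHO cells with doxycycline-induced ROR-gamma expression; % is set by controls: 0 for no effect and ±100 for the full control effect; nearly all actives have a fitted effect of over 60% in size.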 A digest of the protocol:
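Steps: cells dispensed; compound or DMSO transferred by pin tool; doxycycline added to induce the ROR response element-driven luciferase; plates held 16hr at 37C; ONE-Glo added and luminescence measured.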

Assay [3] in a line: S16 Schwann cell viability assay (CellTiter-Glo assay) (AID 624031).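 Note: cellular ATP luminescence as a viability measure; plate controls were DMSO-treated cells for no effect and cell-free wells for full effect; nearly all actives have a fitted effect of over 70% in size.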 The method in brief:
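Native S16 Schwann cells (rat), serum-containing medium, overnight attachment then 24 h drug exposure at 37 °C/5% CO2. CellTiter-Glo ATP signal; normalized to cell-free and vehicle wells.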
(In ATP-based viability assays light output follows the ATP content of the culture.)

The nature of assay [4]: S16 Schwann cell PMP22 intronic element firefly luciferase assay (AID 624032).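 Note: plate controls were DMSO for no effect and PTC124 positive control mean for full effect; nearly all actives have a fitted effect of over 30% in size.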 The method in brief:
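Rat S16 Schwann cells stably carrying firefly luciferase driven by a PMP22 intronic element, in 10% FBS, treated 24 h at 37 C. ONE-Glo luminescence normalized to PTC124 control and DMSO (0%); curves classed by r2, magnitude and activity.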

Assay [5] is described as follows: S16 Schwann cell PMP22 intronic element beta-lactamase assay (AID 624044; calls by dose curve;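 note: 0% = DMSO and -100% = potassium clavulanate positive control; nearly all actives have a fitted effect of over 15% in size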). A digest of the protocol:
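Beta-lactamase reporter under a PMP22 intronic regulatory element in stable S16 rat Schwann cells; 24 h compound exposure. 460 nm blue signal normalized between DMSO (0%) and potassium clavulanate, with 535 nm FRET tracking viability; curves classed by r2 and response.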

Another assay deals with 7G8. Briefly: qHTS profiling for inhibitors of Plasmodium falciparum proliferation (AID 504749).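 Note: 0% = DMSO vehicle and full inhibition = artemisinin control; nearly all actives have a fitted effect of over 60% in size.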 The conditions noted are these: P. falciparum in erythrocytes, SYBR Green DNA, 72 h; series mostly up to 12.8 µM. The method in brief:
(§1)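 Each compound contacts P. falciparum-infected red blood cells for 72 h at 37 C; lysis buffer (Tris, EDTA, saponin, Triton X, SYBR Green I) is added and fluorescence measured next morning; values normalized to controls.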

In the next assay the test system is CP215. Described as above. The conditions noted are these: P. falciparum in erythrocytes, SYBR Green DNA, 72 h; series mostly up to 28.7 µM. A digest of the protocol:
as §1

The test system of a further assay is GB4. Described as above. The conditions noted are these: P. falciparum in erythrocytes, SYBR Green DNA, 72 h; series mostly up to 12.8 µM. The method in brief: as §1
In another assay the test system is ICS. Described as above. The conditions noted are these: P. falciparum in erythrocytes, SYBR Green DNA, 72 h; series mostly up to 12.8 µM. A digest of the protocol:
as §1

A further assay deals with P93_24. The assay is described as above. The conditions noted are these: P. falciparum in erythrocytes, SYBR Green DNA, 72 h; series mostly up to 12.8 µM. A digest of the protocol: as §1
Assay [6] concerns the target Guanine nucleotide-binding protein G(i) subunit alpha-1 (Homo sapiens) (UniProt P63096). Description: qHTS Assay for Inhibitors of RGS12 GoLoco Motif Activity (Green Fluorophore) (AID 879).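 Note: 0% = labeled peptide with Gαi1 and full inhibition = labeled peptide alone without protein; negative values mean loss of peptide binding seen as reduced polarization.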 A digest of the protocol:
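A drop in FITC polarization marked displacement of the FITC-tagged RGS12 GoLoco peptide (10 nM) from Gαi1 (50 nM). Compounds were incubated 10 min at room temperature in Tris pH 7.5 buffer containing 150 mM NaCl, 0.1 mM GDP and 0.05% NP40; unlabeled peptide titration served as control.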

The subject of another assay is DIV17. Description: qHTS profiling for inhibitors of Plasmodium falciparum proliferation (AID 504749).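 Note: 0% = DMSO vehicle and full inhibition = artemisinin control; nearly all actives have a fitted effect of over 60% in size.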 The conditions noted are these: P. falciparum in erythrocytes, SYBR Green DNA, 72 h; series mostly up to 12.8 µM. The method in brief: as §1
The target of assay [7] is Cytochrome P450 2C9 (Homo sapiens) (UniProt P11712). Briefly: qHTS for inhibitors of CYP2C9 against the NCATS DSHEA and TCM libraries (AID 1919973). Note: potency is the fitted concentration of half-maximal effect. A digest of the protocol:
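Concentration-response screening with isoform-matched pro-luciferin substrates. The CYP reaction was initiated by NADPH regenerating solution and ran 30-45 min in darkness at room temperature.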

Assay [8] concerns the target DNA dC->dU-editing enzyme APOBEC-3G (Homo sapiens) (UniProt Q9HC16). Description: qHTS for inhibitors of Vif-A3G interactions: Validation (AID 588379). Note: 0% is about no effect. The method in brief: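 Yellow fluorescence (Ex 488, Em 500-530) of Vif-coexpressing HeLa A3G-eYFP cells, scanned by Acumen cytometer, reports blocked A3G degradation. Cells plated at 700/well overnight at 37 deg C before compound addition, then a further overnight compound incubation at 37 deg C.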

The target in assay [9] is Bile acid receptor (Homo sapiens) (UniProt Q96RI1). Description: qHTS assay for small molecule antagonists of farnesoid X receptor signaling (AID 588526; calls by dose curve; note: % is set by controls: 0 for no effect and ±100 for the full control effect). A digest of the protocol:
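Antagonist mode: titrated compounds tested against chenodeoxycholic acid stimulation (normalized to 50 uM CDCA and DMSO) in GeneBLAzer HEK293T cells for 16 h. Beta-lactamase read by CCF4 fluorescence; IC50 from Hill fits.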

Assay [10] concerns the target Glucocorticoid receptor (Homo sapiens) (UniProt P04150). Description: qHTS assay for small molecule agonists of glucocorticoid receptor signaling (AID 588532; active = well fitted curve in the direction sought with a large enough effect in the signal ratio, with a control signal flat; the % refers to the signal ratio;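 note: 100% = dexamethasone at 0.1 µM and 0% = DMSO only wells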). The conditions noted are these: HeLa MMTV-bla, beta-lactamase ratio, agonist, 18 h; stronger effect = higher value; percent of dexamethasone control, DMSO zero. The method in brief: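 MMTV-bla HeLa beta-lactamase reporter cells in 1% charcoal/dextran FBS medium, compounds up to 92 uM for 18 h at 37 C, CCF4 readout; normalized to 0.1 uM dexamethasone (100%), EC50 and efficacy from Hill fits.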

For assay [11] the target is unchanged. Briefly: qHTS assay for small molecule antagonists of glucocorticoid receptor signaling (AID 588533; active = well fitted inhibition curve with a large enough effect in the signal ratio, with a control signal flat, not every such curve was filed as active; the % refers to the signal ratio;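 note: cells stimulated with 2 nM dexamethasone as agonist; % is set by controls: 0 for no effect and ±100 for the full control effect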). A digest of the protocol: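 Antagonist-mode qHTS: compound titrations added to GRE-bla HeLa cells, then dexamethasone 2 nM final; 18 h, 37 C. CCF4 FRET fluorescence normalized to dexamethasone and DMSO; IC50 from Hill fit.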
A short description of assay [12]: qHTS assay for small molecule antagonists of peroxisome proliferator-activated receptor delta signaling (AID 588535; active = well fitted inhibition curve with a large enough effect in the signal ratio, with a control signal flat, not every such curve was filed as active; the % refers to the signal ratio;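 for max response: cells co-treated with a PPAR-delta agonist as stimulator during compound exposure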). The conditions noted are these: HEK293T PPARd-UAS-bla, beta-lactamase FRET ratio, 18 h; 460 nm channel. The method in brief: (§2)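 Fluorescence from CCF4-loaded GeneBLAzer PPAR-delta-UAS-bla HEK293T cells (2 hrs RT loading) quantified reporter inhibition after an 18 hr, 37 C compound exposure across a titration.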

Assay [13] deals with Peroxisome proliferator-activated receptor delta (Homo sapiens) (UniProt Q03181). The description is as above. A digest of the protocol:
as §2

Assay [14] deals with Peroxisome proliferator-activated receptor gamma (Homo sapiens) (UniProt P37231). Briefly: qHTS assay for small molecule antagonists of peroxisome proliferator-activated receptor gamma signaling (AID 588537; active = well fitted inhibition curve with a large enough effect in the signal ratio, with a control signal flat, not every such curve was filed as active; the % refers to the signal ratio;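 note: reporter cells co-stimulated with 50 nM rosiglitazone agonist during compound treatment; % of control where 0% means no effect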). A digest of the protocol: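 Fluorescence at 460 and 530 nm (405 nm excitation) reported beta-lactamase cleavage of CCF4 after 2 h room-temperature loading. HEK293 reporter cells in 1% charcoal/dextran-treated FBS had received compound and rosiglitazone for 16 h.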
Chain of Peroxisome proliferator-activated receptor gamma (Homo sapiens) (P37231 whole entry, looked up): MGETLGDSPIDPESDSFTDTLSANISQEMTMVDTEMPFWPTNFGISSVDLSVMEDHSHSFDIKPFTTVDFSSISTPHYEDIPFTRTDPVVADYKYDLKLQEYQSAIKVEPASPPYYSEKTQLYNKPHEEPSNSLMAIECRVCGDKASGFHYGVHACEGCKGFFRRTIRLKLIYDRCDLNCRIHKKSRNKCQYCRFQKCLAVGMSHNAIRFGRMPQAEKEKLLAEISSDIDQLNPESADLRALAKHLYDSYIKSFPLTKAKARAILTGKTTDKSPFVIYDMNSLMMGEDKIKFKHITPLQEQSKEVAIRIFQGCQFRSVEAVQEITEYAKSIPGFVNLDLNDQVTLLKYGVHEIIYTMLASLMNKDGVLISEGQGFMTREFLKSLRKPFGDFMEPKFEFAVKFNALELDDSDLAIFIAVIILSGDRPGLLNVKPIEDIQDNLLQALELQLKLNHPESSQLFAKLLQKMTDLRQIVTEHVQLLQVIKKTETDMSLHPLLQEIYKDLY

Chain of Nuclear receptor ROR-gamma (Homo sapiens) (P51449 whole entry, looked up): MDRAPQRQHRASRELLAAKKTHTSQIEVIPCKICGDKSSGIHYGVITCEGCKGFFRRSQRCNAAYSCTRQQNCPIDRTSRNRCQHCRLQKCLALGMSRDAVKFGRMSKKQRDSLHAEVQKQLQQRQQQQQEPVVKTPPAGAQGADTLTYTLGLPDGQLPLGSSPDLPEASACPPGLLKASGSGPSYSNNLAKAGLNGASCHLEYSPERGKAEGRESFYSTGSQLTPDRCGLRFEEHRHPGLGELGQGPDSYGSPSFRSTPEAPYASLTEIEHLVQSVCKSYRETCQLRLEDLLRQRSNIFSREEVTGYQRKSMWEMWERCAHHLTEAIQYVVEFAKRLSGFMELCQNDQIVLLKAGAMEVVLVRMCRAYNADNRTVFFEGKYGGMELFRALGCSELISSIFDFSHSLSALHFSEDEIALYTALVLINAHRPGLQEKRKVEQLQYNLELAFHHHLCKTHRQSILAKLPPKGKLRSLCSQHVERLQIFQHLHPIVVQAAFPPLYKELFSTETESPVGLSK
Chain of Peroxisome proliferator-activated receptor delta (Homo sapiens) (Q03181 whole entry, looked up): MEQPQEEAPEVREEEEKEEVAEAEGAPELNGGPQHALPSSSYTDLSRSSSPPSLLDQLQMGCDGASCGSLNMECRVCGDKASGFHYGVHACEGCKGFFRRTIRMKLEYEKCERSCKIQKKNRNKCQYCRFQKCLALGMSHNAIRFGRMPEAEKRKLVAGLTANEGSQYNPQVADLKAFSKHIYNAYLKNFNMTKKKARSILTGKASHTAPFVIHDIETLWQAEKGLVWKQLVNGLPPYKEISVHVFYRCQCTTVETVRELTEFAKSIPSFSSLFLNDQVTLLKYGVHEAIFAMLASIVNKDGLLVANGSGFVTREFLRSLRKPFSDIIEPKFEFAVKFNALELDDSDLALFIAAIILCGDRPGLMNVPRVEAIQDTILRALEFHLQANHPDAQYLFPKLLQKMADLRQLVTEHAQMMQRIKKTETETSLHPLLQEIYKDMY
Chain of Cytochrome P450 2C9 (Homo sapiens) (P11712 whole entry, looked up, canonical isoform): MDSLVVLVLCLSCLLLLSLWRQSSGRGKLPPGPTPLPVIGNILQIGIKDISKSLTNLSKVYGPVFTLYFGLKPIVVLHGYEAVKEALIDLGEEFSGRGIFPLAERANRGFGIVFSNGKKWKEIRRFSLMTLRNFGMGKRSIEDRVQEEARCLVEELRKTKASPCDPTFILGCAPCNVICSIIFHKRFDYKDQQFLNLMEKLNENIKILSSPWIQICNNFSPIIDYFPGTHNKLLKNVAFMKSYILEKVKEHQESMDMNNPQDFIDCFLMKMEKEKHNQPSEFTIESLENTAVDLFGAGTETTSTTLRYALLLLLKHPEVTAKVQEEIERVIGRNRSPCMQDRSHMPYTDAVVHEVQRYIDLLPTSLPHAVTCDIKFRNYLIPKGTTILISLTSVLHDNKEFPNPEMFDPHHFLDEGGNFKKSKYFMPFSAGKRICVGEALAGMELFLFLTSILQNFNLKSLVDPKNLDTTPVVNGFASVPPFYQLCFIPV
Chain of Bile acid receptor (Homo sapiens) (Q96RI1 whole entry, looked up): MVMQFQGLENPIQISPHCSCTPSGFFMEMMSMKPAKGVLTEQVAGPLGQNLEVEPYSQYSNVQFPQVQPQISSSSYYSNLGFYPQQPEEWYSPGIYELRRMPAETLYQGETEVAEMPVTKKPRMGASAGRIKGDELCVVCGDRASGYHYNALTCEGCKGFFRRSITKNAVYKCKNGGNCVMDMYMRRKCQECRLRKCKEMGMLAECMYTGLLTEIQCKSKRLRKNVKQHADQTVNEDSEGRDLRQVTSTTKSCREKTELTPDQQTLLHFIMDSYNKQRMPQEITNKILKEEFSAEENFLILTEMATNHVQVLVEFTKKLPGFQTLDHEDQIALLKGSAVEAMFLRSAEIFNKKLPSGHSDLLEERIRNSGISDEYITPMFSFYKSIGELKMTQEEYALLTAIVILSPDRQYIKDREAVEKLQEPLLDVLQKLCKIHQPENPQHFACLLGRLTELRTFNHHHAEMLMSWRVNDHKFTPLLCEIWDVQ
Chain of Glucocorticoid receptor (Homo sapiens) (P04150 whole entry, looked up): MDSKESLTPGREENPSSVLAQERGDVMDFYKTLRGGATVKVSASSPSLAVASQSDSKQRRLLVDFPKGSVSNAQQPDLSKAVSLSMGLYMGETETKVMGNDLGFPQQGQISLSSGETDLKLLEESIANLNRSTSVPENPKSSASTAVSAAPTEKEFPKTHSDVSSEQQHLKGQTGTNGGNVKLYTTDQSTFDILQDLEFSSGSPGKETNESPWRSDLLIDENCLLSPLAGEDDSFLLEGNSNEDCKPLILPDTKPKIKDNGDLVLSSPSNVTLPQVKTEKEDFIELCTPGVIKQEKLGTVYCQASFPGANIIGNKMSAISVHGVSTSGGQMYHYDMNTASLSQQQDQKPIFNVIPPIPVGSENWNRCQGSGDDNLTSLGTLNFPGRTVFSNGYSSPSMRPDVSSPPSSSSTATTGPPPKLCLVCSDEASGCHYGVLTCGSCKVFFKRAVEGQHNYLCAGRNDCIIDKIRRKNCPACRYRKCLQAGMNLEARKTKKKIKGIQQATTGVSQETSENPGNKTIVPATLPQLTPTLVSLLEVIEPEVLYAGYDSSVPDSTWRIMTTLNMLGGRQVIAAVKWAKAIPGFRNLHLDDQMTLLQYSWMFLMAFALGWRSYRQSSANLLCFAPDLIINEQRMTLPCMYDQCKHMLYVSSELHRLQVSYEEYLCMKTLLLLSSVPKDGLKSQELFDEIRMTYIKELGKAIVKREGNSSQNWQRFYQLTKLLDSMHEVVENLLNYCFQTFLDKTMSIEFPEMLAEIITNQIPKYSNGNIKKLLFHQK
Chain of DNA dC->dU-editing enzyme APOBEC-3G (Homo sapiens) (Q9HC16 whole entry, looked up): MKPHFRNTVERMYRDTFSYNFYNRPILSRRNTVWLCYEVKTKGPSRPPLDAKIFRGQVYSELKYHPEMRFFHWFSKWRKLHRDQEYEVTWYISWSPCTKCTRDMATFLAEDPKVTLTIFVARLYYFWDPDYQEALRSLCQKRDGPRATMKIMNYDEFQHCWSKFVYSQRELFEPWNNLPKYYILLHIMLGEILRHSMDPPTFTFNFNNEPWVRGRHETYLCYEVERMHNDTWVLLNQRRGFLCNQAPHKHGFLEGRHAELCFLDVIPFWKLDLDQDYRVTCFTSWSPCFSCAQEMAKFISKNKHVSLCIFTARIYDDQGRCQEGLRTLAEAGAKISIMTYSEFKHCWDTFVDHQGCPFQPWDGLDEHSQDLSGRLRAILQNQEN
Chain of Guanine nucleotide-binding protein G(i) subunit alpha-1 (Homo sapiens) (P63096 whole entry, looked up): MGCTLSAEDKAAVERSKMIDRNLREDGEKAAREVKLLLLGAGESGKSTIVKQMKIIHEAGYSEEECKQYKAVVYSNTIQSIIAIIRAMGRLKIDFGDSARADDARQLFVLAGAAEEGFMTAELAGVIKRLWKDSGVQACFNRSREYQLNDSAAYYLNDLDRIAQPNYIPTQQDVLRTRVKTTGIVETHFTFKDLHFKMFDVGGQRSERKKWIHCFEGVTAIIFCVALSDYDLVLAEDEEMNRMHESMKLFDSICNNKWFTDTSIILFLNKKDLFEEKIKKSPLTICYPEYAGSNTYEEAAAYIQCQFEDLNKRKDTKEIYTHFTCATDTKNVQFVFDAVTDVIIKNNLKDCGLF

`Cc1occc(=O)c1O`: the Potency entry in assay [1] is “inactive”. The outcome in assay [2] was inactive.
Regarding `C[N+](C)(C)CC(O)CC(=O)O` (stereo unspecified), the Potency result (in assay [3]; in assay [4]; with 7G8; in the assay with CP215; with GB4; in the assay with ICS) was “inactive” in each case. Moreover, the Potency result with P93_24 is “inactive”. Moreover, the molecule was called inactive in assay [5].
Turning to `CN1[C@@H]2CC[C@H]1CC(OC(=O)[C@@H](O)c1ccccc1)C2` (stereo partly specified), the Potency result (in [6]; in the assay with 7G8; in the assay with CP215; in the assay on DIV17; with GB4; with ICS) was “inactive” throughout. Moreover, the Potency result with P93_24 is “inactive”.
Consider `COc1ccc2ccc(=O)oc2c1`, for which the Potency result in [7] is “inactive”.
As to `O=C(/C=C/c1ccc(O)c(O)c1)OC(Cc1ccc(O)c(O)c1)C(=O)O` (stereo unspecified), the outcome in [8] was inactive.
Take `CC1=CC(=O)CC(C)(C)C1(O)/C=C/C(C)=C\C(=O)O` (stereo unspecified): the molecule was called inactive in [8], in assay [9], in [11], in [13], in assay [14] and in assay [2]. The activation in [10] is 1.52% (inactive). Also, the max response in assay [12] was determined as 3.87%. For the same molecule, the Potency in assay [1] is 37.6 µM (active).
`C[C@@H]1CCC[C@H](C)N1NC(=O)c1ccc(Cl)c(S(N)(=O)=O)c1`: the Potency entry (in assay [3]; in [4]; in the assay with 7G8; in the assay with CP215; with DIV17; with GB4) was “inactive” in each case. In addition, the Potency result in the assay with ICS and in the assay with P93_24 was “inactive” in each case.
Take `CC(C)N1CCN(c2ccc(OC[C@@H]3CO[C@@](Cn4cncn4)(c4ccc(Cl)cc4Cl)O3)cc2)CC1`: the Potency result (in [3]; in assay [4]; with DIV17; in the assay with ICS) was “inactive” in each case. Further, in assay [5], the outcome was inactive.
Regarding `O=c1ccc2ccc(O)cc2o1`, in [7], the Potency is 7.08 µM (active).
On to `CN(C)CC/C=C1\c2ccccc2CSc2ccccc21`, for which the Potency entry in [3] and in [4] was “inactive” throughout.
As for `C=C(C)[C@H]1CC=C(C)C(=O)C1`, the result in assay [8], in assay [11] and in [13] was inactive. Further, the activation in assay [10] was -5.14% (inactive) and -7.53% (inactive). In addition, the max response in assay [12] is 35.6% and 28.4%. In [7], the Potency entry is “inactive”.
Turning to `C=CC(C)(O)CCC=C(C)C` (stereo unspecified), the molecule was classed as inactive in assay [8], in assay [9], in [11] and in assay [14]. In addition, the activation in assay [10] was -2.85% (inactive) and -11.4% (inactive). The Potency entry in assay [1] was “inactive”.
With `COS(C)(=O)=O`, the activation in assay [10] was -1.66% (inactive). Moreover, the call in assay [11], in [13] and in assay [2] was inactive. Also, the max response in [12] was -15.8%.
